For five molecules, composite z-score, composite Z-score and z-score results are on record in PubChem BioAssay.

Active and inactive are the calls of the source.

The target of one assay is Albumin (Bos taurus) (UniProt P02769). Put plainly: bovine serum albumin binders on microarray, profiling panel, artefact control for SMM control protein annotation, biochemical, small-molecule microarray, Alexa647 label, 635/667 nm fluorescence (AID 1118).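 Further: score merges 667 nm emission intensity and signal-to-noise per printed compound spot.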 The note with it: BSA-A647 binding, fluorescence 635 nm, higher = more signal.
A short description of assay [1]: small-molecule microarray binders of probe aXIP, primary screen, biochemical, NeuroSMM set, 635/667 nm fluorescence (AID 1119).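 Further: probe is the protein aXip251-270 applied at 1 µg/mL to compound-printed slides; binding of probe to printed compounds measured as 667 nm fluorescence plus signal to noise.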 The note with it: higher = more signal, called active from +8 up or from −8 down.
Assay [2] is described as follows: small-molecule binders of probe aNOTCH3, primary screen, biochemical, small-molecule microarray, 635/667 nm fluorescence (AID 1120).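 Further: probe is a biotin-tagged antibody raised against NOTCH3 rather than NOTCH3 protein; score merges spot fluorescence near 667 nm with spot signal to noise.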 To be noted: higher = more signal.
Assay [3] in a line: small-molecule binders of probe aNOTCH2, primary screen, biochemical, small-molecule microarray, 635/667 nm fluorescence (AID 1121).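 Further: score merges feature fluorescence read at 667 nm with its signal to noise.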 The note with it: higher = more signal.
Assay [4] concerns the target Carbonic anhydrase 2 (Homo sapiens) (UniProt P00918). Put plainly: CAII small-molecule binders, profiling panel, biochemical, small-molecule microarray, Alexa647-labelled CAII (AID 1122). To be noted: CAII-A647 binding fluorescence, higher = more signal.
Assay [5] in a line: COS7 lysate on small-molecule microarray, probe aHis, 635 nm (AID 1123).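 Further: z-score combines 667nm fluorescence intensity with signal-to-noise per printed compound spot.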 The note with it: COS7 cell lysate, fluorescence, higher = more signal.
The nature of assay [6]: compound binding in COS7 lysate, probe aLAP1, primary screen, cell lysate, small-molecule microarray (AID 1124).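 Further: lysate comes from COS7 cells expressing LAP1 and is applied at 0.3 µg/mL; score merges spot fluorescence near 667 nm with signal-to-noise over triplicate slides.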 To be noted: probe aLAP1, fluorescence, higher = more signal.
For the next assay, the system named is Sam68 (KHDRBS1). Put plainly: Sam68 small-molecule binders, primary screen, biochemical, small-molecule microarray, 635 nm fluorescence (AID 1125).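 Further: score merges 667 nm channel intensity with signal to noise over triplicate slides.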 To be noted: small-molecule microarray binding, higher = more signal.
Assay [7] relates to Chordin-like protein 2 (CHRDL2). In words: CHRDL2 small-molecule binders, primary screen, biochemical, small-molecule microarray, 635 nm fluorescence (AID 1126).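 Further: printed compound slides probed with Chrdl2 protein at 4 µg/mL for 1 h at 4 C; score merges 667 nm emission intensity with signal to noise over three replicate slides.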 To be noted: small-molecule microarray binding, fluorescence 635 nm; higher = more signal.
The target in assay [8] is Concanavalin-A (Canavalia ensiformis) (UniProt P02866). In words: ConA small-molecule binders, primary screen, artefact control for SMM control protein annotation, biochemical, small-molecule microarray, Alexa647 label, 635 nm (AID 1127).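 Further: z combines 667 nm emission intensity with signal-to-noise across three replicate slides.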 The note with it: ConA-A647 binding fluorescence, higher = more signal.
Assay [9] is described as follows: anti-His antibody binders, primary screen, artefact control for SMM control protein annotation, biochemical, small-molecule microarray, 635 nm fluorescence (AID 1128).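 Further: score merges feature fluorescence with signal-to-noise for each printed compound spot.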 The note with it: anti-His Alexa647 antibody binding, higher = more signal.
In assay [10] the test system is Human papillomavirus type 1a E7 protein (residues 1-88). In words: HPV1a E7 small-molecule binders, primary screen, biochemical, small-molecule microarray, residues 1-88, 635 nm (AID 1129). The note with it: small-molecule microarray binding, fluorescence 635 nm; higher = more signal.
The target of assay [11] is Focal adhesion kinase 1 (Homo sapiens) (UniProt Q05397). Put plainly: small-molecule microarray binders of FAK, primary screen, biochemical, 635/667 nm fluorescence, BSA, DTT (AID 1130).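 Further: composite of spot emission at 667 nm and signal to noise over triplicate slides.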 To be noted: PTK2 binding, 635 nm fluorescence, higher = more signal.
Assay [12] relates to Fibrinogen (Alexa647-labelled). In words: fibrinogen binders on compound microarrays, profiling panel, artefact control for SMM control-protein annotation, biochemical, small-molecule microarray, 635/667 nm fluorescence (AID 1131).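 Further: z-score merges 667 nm fluorescence with per-spot signal-to-noise over triplicate slides.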 To be noted: fibrinogen-A647 binding fluorescence, higher = more signal.
For assay [13], the target named is Follistatin (Homo sapiens) (UniProt P19883). In words: follistatin binders on small-molecule microarrays, primary screen, biochemical, small-molecule microarray, 635/667 nm fluorescence (AID 1132). To be noted: FST binding, 635 nm fluorescence, higher = more signal.
For assay [14], the target named is Fibroblast growth factor 2 (Homo sapiens) (UniProt P09038). In words: FGF2 binders on small-molecule microarrays, primary screen, biochemical, small-molecule microarray, 635/667 nm fluorescence (AID 1133). The note with it: small-molecule microarray binding, FGF2, fluorescence 635/667; higher = more signal.
Assay [15] is described as follows: mitochondrial membrane potential change in A549 cells, profiling panel, cell-based, JC-1 fluorescence, basal, 24 h, 100 nL (AID 1138).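 Further: A549 lung adenocarcinoma cells under basal conditions with no added stimulus; test concentration not given here.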 The note with it: higher = more signal.
Another assay has as its system Lefty1. In words: Lefty1 binders on small-molecule microarrays, primary screen, biochemical, small-molecule microarray, 635/667 nm fluorescence (AID 1139). To be noted: small-molecule microarray binding, fluorescence 635/667; higher = more signal.
Assay [16] has as its system wheat germ agglutinin (Triticum aestivum), Alexa647-labelled. In words: wheat germ agglutinin binders on compound microarrays, profiling panel, artefact control for SMM control-protein annotation, biochemical, small-molecule microarray, 635/667 nm fluorescence (AID 1140).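 Further: score merges 667 nm feature emission with signal to noise over triplicate slides.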 To be noted: WGA-A647 binding, 635 nm fluorescence, higher = more signal.
Assay [17] addresses Luciferin 4-monooxygenase (Photinus pyralis) (UniProt P08659). Put plainly: firefly luciferase enzyme inhibitors, primary screen, biochemical, luminescence, purified enzyme, 2006 set (AID 1141).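 Further: cell-free assay with purified firefly luciferase at 100 ng per well in PBS; test concentration not given here.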 To be noted: SteadyGlo luminescence, 30 min, higher = more signal, called active from +8 up or from −8 down.

Chain of Albumin (Bos taurus) (P02769 whole entry, looked up): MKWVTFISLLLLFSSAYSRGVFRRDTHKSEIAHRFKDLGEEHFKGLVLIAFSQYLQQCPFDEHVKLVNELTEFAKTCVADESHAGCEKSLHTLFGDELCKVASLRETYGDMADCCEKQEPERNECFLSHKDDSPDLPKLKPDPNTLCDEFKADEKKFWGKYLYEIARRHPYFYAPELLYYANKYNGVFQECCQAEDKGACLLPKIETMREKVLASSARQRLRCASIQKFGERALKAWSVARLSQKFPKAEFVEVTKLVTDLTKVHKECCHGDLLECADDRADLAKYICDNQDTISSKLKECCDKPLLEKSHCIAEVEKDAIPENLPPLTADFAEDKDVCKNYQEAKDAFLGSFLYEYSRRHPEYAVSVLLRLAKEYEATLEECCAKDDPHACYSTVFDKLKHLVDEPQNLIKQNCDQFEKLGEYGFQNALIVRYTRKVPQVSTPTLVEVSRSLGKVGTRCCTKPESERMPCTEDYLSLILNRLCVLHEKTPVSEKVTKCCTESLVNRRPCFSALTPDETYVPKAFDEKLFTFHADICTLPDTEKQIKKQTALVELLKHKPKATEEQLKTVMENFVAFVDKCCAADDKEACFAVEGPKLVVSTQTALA
Chain of Focal adhesion kinase 1 (Homo sapiens) (Q05397 whole entry, looked up): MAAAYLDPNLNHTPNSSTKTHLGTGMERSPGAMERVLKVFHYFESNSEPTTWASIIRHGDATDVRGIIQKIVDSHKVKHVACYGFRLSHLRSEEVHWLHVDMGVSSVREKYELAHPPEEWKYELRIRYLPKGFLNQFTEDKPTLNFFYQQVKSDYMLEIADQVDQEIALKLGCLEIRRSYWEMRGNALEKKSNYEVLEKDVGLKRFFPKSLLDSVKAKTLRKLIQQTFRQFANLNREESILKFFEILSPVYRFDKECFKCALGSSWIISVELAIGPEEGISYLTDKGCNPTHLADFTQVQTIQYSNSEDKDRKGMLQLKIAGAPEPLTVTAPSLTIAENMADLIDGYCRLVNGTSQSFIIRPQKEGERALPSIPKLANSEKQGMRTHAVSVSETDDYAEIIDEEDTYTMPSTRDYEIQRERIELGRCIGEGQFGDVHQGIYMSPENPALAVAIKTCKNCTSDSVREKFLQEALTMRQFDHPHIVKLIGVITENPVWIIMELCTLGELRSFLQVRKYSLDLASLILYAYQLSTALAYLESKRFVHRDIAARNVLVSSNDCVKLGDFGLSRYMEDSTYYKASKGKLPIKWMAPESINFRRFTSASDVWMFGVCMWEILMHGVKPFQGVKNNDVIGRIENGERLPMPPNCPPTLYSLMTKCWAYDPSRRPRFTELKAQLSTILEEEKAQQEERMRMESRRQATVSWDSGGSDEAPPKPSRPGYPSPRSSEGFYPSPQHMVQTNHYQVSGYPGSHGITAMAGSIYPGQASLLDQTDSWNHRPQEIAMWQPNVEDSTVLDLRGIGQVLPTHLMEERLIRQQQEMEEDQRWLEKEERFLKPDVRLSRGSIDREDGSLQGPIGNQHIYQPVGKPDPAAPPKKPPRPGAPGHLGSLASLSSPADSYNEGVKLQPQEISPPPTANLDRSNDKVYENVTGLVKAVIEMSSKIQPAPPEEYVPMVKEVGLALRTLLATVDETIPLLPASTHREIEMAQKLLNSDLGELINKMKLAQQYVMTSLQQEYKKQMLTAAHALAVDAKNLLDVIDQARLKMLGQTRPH
Chain of Follistatin (Homo sapiens) (P19883 whole entry, looked up): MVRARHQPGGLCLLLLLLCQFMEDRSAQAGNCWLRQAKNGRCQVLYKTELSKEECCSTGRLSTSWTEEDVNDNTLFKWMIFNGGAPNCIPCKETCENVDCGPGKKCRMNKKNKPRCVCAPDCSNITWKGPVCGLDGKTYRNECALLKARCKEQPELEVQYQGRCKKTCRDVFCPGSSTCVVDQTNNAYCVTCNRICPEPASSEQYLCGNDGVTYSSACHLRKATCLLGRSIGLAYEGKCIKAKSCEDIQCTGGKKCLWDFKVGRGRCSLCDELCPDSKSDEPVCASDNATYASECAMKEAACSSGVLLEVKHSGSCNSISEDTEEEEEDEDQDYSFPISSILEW
Chain of Concanavalin-A (Canavalia ensiformis) (P02866 whole entry, looked up): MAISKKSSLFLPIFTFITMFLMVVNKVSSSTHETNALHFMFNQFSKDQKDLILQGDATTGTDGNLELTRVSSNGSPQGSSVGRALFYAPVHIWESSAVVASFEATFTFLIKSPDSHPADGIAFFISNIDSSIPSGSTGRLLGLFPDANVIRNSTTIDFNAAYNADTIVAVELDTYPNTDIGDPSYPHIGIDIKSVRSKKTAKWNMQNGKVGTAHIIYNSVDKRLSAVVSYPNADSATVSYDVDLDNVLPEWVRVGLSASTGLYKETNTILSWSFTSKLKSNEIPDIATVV
Chain of Luciferin 4-monooxygenase (Photinus pyralis) (P08659 whole entry, looked up): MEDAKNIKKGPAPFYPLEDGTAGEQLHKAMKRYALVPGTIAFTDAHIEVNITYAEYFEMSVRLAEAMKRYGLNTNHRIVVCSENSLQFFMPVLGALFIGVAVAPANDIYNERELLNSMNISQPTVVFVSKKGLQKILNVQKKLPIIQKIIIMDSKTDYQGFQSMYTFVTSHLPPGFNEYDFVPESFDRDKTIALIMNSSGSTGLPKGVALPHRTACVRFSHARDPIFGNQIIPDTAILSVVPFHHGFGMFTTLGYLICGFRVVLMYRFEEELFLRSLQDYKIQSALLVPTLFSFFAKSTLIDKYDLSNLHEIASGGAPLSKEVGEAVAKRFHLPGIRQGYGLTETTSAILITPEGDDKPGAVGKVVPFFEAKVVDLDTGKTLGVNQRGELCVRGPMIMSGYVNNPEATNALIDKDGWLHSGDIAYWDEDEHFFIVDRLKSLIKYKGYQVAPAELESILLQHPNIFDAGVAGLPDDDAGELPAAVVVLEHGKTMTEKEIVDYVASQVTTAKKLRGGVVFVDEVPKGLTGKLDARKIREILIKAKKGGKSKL
Chain of Fibroblast growth factor 2 (Homo sapiens) (P09038 whole entry, looked up): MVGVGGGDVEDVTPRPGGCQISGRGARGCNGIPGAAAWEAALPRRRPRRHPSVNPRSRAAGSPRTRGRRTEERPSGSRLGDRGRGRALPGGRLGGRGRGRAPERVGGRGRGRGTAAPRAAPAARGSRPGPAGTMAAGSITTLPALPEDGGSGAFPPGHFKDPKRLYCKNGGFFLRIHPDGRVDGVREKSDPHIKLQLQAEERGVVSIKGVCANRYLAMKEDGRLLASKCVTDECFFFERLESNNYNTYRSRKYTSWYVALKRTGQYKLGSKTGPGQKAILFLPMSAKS

As for `COCCCNC(=O)[C@@]1(C)c2ccccc2C(=O)N(Cc2cc(C(F)(F)F)cc(C(F)(F)F)c2)[C@H]1c1ccc(CO)cc1`, the composite z-score was -0.0502 in the assay with Albumin (Bos taurus); -0.256 in assay [2]; -0.0173 in [3]; 0.74 in assay [4]; 1.68 in assay [5]; -0.066 in assay [6]. Further, the composite z-score in the assay on Sam68 (KHDRBS1) was -0.21; in [7], -2.46; in assay [8], 0.851; in assay [9], -0.12; in assay [10], -0.203; in assay [11], 0.295. Further, the composite z-score in assay [12] is 0.207; in assay [13], -0.672; in [14], -1.5; in the assay on Lefty1 it was -0.191; in assay [16], 0.0593. Also, the composite Z-score in [1] is 0.318 (inactive). The figures for the z-score in [15] and in assay [17] were 0.509 and 1.16 (inactive), respectively.
Turning to `Cc1ccccc1C(O)C1C=CC2C(=O)N(C)C(=O)C2N1N1CCCCC1` (stereo not given), the composite z-score in the assay with Albumin (Bos taurus) is 0.992; in assay [2], 0.36; in [3], 0.21; in [4], 0.793; in assay [5] it was 2.92; in assay [6], 0.996. The composite z-score in the assay with Sam68 (KHDRBS1) worked out at 1.32; in assay [7], 0.642; in assay [8], 1.09; in [9] it was 1.87; in assay [10], 1.18; in assay [11] it was 0.665. Moreover, the composite z-score in [12] turned out to be 0.908; in assay [13], 0.767; in [14], 0.0201; with Lefty1, 0.0198; in assay [16], 0.596. Also, the composite Z-score in assay [1] is -0.118 (inactive). For the same molecule, the z-score in assay [15] is 0.0822; in [17] it was 0.497 (inactive).
For the molecule `[N-]=[N+]=NCc1ccccc1C[C@@]1(C(=O)N2CCOCC2)N=C(c2ccc(OCCCO)cc2)O[C@@H]1c1ccccc1CN=[N+]=[N-]`, the composite z-score in the assay with Albumin (Bos taurus) came out at 0.922; in assay [2] it was 0.713; in [3], 0.266; in assay [4], 0.586; in [5], 2.61; in [6], 1.29. Besides, the composite z-score is 1.31 with Sam68 (KHDRBS1); -0.725 in assay [7]; 1.14 in [8]; 3.09 in assay [9]; 1.25 in assay [10]; 0.829 in assay [11]. Also, the composite z-score amounted to 0.978 in assay [12]; 1.05 in [13]; 0.684 in [14]; 0.365 with Lefty1; 1.3 in assay [16]. Moreover, in assay [1], the composite Z-score was 0.696 (inactive). Moreover, the z-score in assay [15] was 0.74; in [17], -0.832 (inactive).
Take `COC(=O)[C@@]1(Cc2ccc(OC)cc2)[C@H]2c3cc(C(=O)N4CCCC4)n(Cc4cc(F)cc5c4OCOC5)c3C[C@H]2CN1C(=O)c1ccccc1`: the composite z-score with Albumin (Bos taurus) was 0.161; in assay [2], 0.58; in [3], 0.38; in [4], 0.916; in assay [5], 2.39; in [6] it was -0.429. Besides, the composite z-score is -0.0061 with Sam68 (KHDRBS1); -0.974 in [7]; 0.693 in assay [8]; -0.642 in assay [9]; 1.2 in assay [10]; 0.993 in [11]. For the same molecule, the composite z-score in [12] is -0.18; in assay [13] it was 0.0448; in assay [14], -0.873; in the assay on Lefty1, -0.394; in assay [16] it was 0.0908. In assay [1], the composite Z-score is -0.0345 (inactive). For the same molecule, the z-score was 0.64 in assay [15] and 0.0222 (inactive) in assay [17].
For the molecule `COc1ccc(C(O)C2C=CC3C(=O)N(C)C(=O)C3N2Nc2ccccc2)cc1OCc1ccccc1` (stereo not given), the composite z-score with Albumin (Bos taurus) was 0.878; in assay [2], -0.0714; in assay [3] it was -0.0128; in [4], 0.754; in assay [5], 1.67; in [6], -0.142. In addition, the composite z-score was 1.28 in the assay with Sam68 (KHDRBS1); -0.0441 in assay [7]; 0.949 in assay [8]; 1.05 in [9]; 1.27 in [10]; 0.091 in assay [11]. Moreover, the composite z-score in assay [12] is 1.01; in assay [13], 0.336; in assay [14], -0.0667; in the assay on Lefty1 it was 0.0084; in assay [16] it was 1.34. Further, in [1], the composite Z-score was 0.0582 (inactive). For the same molecule, the z-score in assay [15] is -0.295; in assay [17], -0.51 (inactive).
